Assay outcomes deposited in PubChem by National Center for Advancing Translational Sciences (NCATS).
KB-V1 cytotox: kills drug-selected multidrug resistant KB-V1 cells; KB-V1 MDR cells viability, CellTiter-Glo, 72 h; Potency, µM (doses to about 46.1 µM), usual class: cytotoxic; hit rate 3.4% among 400,000; AID 1347076; note: potency is the fitted concentration of half-maximal effect; nearly all actives have a fitted effect of over 60% in size
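Cytotoxicity toward P-gp-expressing KB-V1 cells was determined as loss of CellTiter-Glo luminescence after 72 h at 37 degrees C. Compounds were tested in quantitative HTS format across a concentration range, with curves fitted to normalized data.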
PI4K2A inh: blocks human PI4K2A kinase activity; Q9BTU6; purified PI4K2A, ADP-Glo luminescence, 1 h; hits give low values; activity change, negative = inhibition, % at 76.9 µM; hit rate 0.13% among 420,000; in the data active = activity change below about -50%; inconclusive = mostly about -30% to -49%;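 note: -100% = wells without enzyme as full effect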
Target sequence (Q9BTU6 whole entry, looked up): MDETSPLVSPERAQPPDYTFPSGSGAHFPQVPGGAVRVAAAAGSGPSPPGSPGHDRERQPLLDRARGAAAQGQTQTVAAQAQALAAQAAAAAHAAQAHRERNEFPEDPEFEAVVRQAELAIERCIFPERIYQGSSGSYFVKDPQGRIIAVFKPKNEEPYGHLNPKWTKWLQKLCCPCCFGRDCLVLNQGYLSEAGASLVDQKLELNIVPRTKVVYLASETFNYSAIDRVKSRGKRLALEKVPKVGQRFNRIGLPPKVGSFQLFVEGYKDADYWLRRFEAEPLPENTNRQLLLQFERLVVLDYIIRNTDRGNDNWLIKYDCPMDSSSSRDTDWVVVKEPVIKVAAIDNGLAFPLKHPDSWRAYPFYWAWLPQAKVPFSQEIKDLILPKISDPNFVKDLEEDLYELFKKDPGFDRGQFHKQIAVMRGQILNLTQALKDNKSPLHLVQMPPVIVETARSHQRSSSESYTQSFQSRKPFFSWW
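In this quantitative HTS, ADP production by PI4K2A was quantified luminescently after 1 h at ambient temperature; 100 microM adenosine served as plate-quality control.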
KB-3-1 tox: KB-3-1 parental cell cytotoxicity. KB-3-1 viability, CellTiter-Glo ATP luminescence, 72 h. Potency, µM (highest dose often 46.1 µM), actives largely listed as cytotoxic. hit rate 1.4% among 400,000. AID 1347075; note: potency is the fitted concentration of half-maximal effect; nearly all actives have a fitted effect of over 60% in size
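Screening of KB-3-1 cells (DMEM, 10% FBS, phenol-red free) ran from lowest to highest compound concentration; after 72 h at 37 °C viability was read luminescently and curves fitted.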
Nrf2 inh: blocks Nrf2 signaling | A549 ARE-Fluc reporter, luciferase luminescence, 18-24 h | Potency, µM (top dose mostly 46 µM), for the others: at the top dose activity change, negative = inhibition, usual class: inhibitors | hit rate 2.1% among 360,000; note: potency is the fitted concentration of half-maximal effect; nearly all actives have a fitted effect of over 60% in size
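Reporter: ARE-Fluc in A549. Exposure: 18-24 h, 37 °C, 5% CO2, 5% FBS OPTI-MEM. Readouts: fluorescent cytotoxicity (CellTiter-Fluor), then luminescent Nrf2 signal after BugLite.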
Giardia killer: Giardia lamblia killing. Giardia lamblia trophozoite viability. activity change, % at 7.66 µM, hits read low. hit rate 0.15% among 340,000. AID 540267; in the data active = activity change below about -80%; inconclusive = between about -30% and that limit;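 note: parasites exposed to compound for two days anaerobically before the ATP read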
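Luminescent ATP signal served as the viability read-out, measured 15-30 min after adding ATP detection reagent to trophozoites that had been incubated with compounds for 48 hrs at 37 deg C anaerobically at 100 cells/well.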
A549 viability: A549 cytotoxicity, counter-screen for Nrf2 inhibitors. A549 ARE-Fluc cells, CellTiter-Fluor viability, 18-24 h. Potency, µM (titrated, usually from 46 µM), for inactives: top-dose activity change, negative = cytotoxicity, most hits filed as inhibitors. hit rate 0.16% among 390,000. AID 504648; note: potency is the fitted concentration of half-maximal effect
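Cytotoxicity counterscreen: CellTiter-Fluor fluorescence was measured in A549 ARE_Fluc cells after 18-24 h of compound exposure in a concentration series. The subsequent BugLite luminescent read reports ARE-luciferase activity.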
Active calls of the source: *; i = inactive; ? = inconclusive; . = no result shown; ! = not confirmed by another sample; [ ] = another dose, or the depositor's remark. A selection: hits, their analogues and other compounds. The true share with any hit is near 5.7%. Unless noted, calls come from the whole dose curve; as a rule, active = well fitted curve in the direction sought with a large enough effect; inconclusive = small, poorly fitted or top-dose-only effect, or another doubt; inactive = no such curve, though single readings can be large; an effect the other way counts as inactive or inconclusive. Unless noted, % is set by controls: 0 for no effect and ±100 for the full control effect.

SMILES | KB-V1 cytotox | PI4K2A inh | KB-3-1 tox | Nrf2 inh | Giardia killer | A549 viability
COc1ccccc1NC(=O)c1sc2nc3c(cc2c1N)CCCCCC3 | i | 4 | i | 2% | . | 2%
CCOC(=O)C[C@H]1c2ccccc2S(=O)(=O)N1Cc1ccc(Cl)cc1 | 16µM*! | 2 | ? | ? | -26 | -1%
COc1ccc(C2Nc3ccccc3C(=O)N2Cc2ccccc2)cc1COc1ccc([N+](=O)[O-])c(C)c1 (stereo not drawn) | i | . | i | -8% | 27 | -2%
Cc1ccc(-n2c(SCC(=O)N/N=C/c3c(C)nn(-c4ccccc4)c3C)nc3ccccc3c2=O)cc1 | i | -1 | i | ? | 6 | 8.2µM*
COC(=O)c1cccc(S(=O)(=O)N2CCC(C)CC2)c1 | 21µM* | -5 | i | -6% | -10 | -12%
N#C[C@H]1C[C@H]2C[C@@H]2N1C(=O)[C@@H](N)C12CC3CC(CC(O)(C3)C1)C2 | . | -1 | . | . | . | .
N=C(c1cccc([N+](=O)[O-])c1)N1CCCCCC1 | ? | 2 | i | 6% | 17 | 1%
O=[N+]([O-])c1ccc(NNC(=S)Nc2ccc(F)cc2)cc1 | 21µM* | -14 | ? | 2% | 3 | ?
C=CCSC(=C(C#N)C#N)c1cc2c([nH]1)CCCC2 | ? | 2 | 18µM* | ? | -6 | -10%
CC(=O)N1CCN(Cc2nc3cc(NC(=O)c4ccc(Cl)cc4)ccc3n2C)CC1 | ? | 4 | i | 10µM* | -18 | -15%[1.84 µM]
C=C1C(=O)C23CCC4C(C)(C(=O)OC)CCCC4(C)C2CCC1(O)C3 (stereo not drawn) | 18µM* | 25 | ? | ? | -7 | ?
CCCCc1ccc(N/C(N)=N/c2nc(C)cc(C)n2)cc1 | 6.5µM* | -1 | ? | ? | 5 | 2%
O=C(Nc1cccc(S(=O)(=O)NC2=NCCC2)c1)c1cc(-c2ccco2)nc2ccccc12 | i | ? | i | 3% | 3 | ?
CCOC(=O)Nc1nc(-c2ccccc2)c(C(=O)c2ccccc2)s1 | 1.2µM* | 8 | 0.82µM* | 12% | -18 | ?
COc1ccc(OC)c(/C=C/c2c([N+](=O)[O-])c(=O)n(C)c(=O)n2C)c1 | i | -4 | 21µM* | -5% | -23 | 0%
Cc1nnc(-c2cccc(Br)c2)c2cn(-c3ccccc3)nc12 | ? | -9 | ? | -14% | 0 | .
Cn1nc(-c2ccc(C(=O)Nc3cccc(Cl)c3)cc2)c2ccccc2c1=O | ? | -1 | i | 6.5µM* | -14 | -21%
CC(=O)N1CCN(C(=O)c2ccc(CNC(=O)c3cccc(Br)c3)cc2)CC1 | . | 6 | . | . | . | .
Nc1nc2ccccc2n1/N=C/c1cccnc1 | i | 2 | i | ? | 13 | -2%
CC1CN(S(=O)(=O)c2cc(C(=O)NCc3ccncc3)ccc2Cl)CC(C)O1 (stereo not drawn) | i | -1 | i | -5% | 8 | -1%
c1ccc(-c2nc(N3CCCCCC3)c3ccccc3n2)nc1 | ? | -9 | 3.7µM* | . | -20 | ?
COc1ccc(OC)c(NC(=O)CS(=O)(=O)c2ccccc2)c1 | 18µM* | 3 | i | . | -9 | -2%
COc1cccc(C(=O)NCC(c2ccc(N(C)C)cc2)N2CCc3ccccc32)c1 (stereo not drawn) | i | -4 | i | . | . | ?
CCCc1nc2ccccc2c(=O)n1/N=C/c1c(C)[nH]n(-c2ccc(C)cc2)c1=O | 16µM* | -15 | 8.2µM* | . | -16 | ?
C[C@H]1[C@@H](NC(=O)Cc2ccsc2)CC[C@@]23CCCN2C(=O)CCC[C@@H]13 | . | 4 | . | . | . | .
SMILES | KB-V1 cytotox | PI4K2A inh | KB-3-1 tox | Nrf2 inh | Giardia killer | A549 viability
CCc1ccc2[nH]cc(S(=O)(=O)c3ccc(C)c(C)c3)c(=O)c2c1 | i | 3 | i | ? | 25 | -9%
Cc1ccc(C)c(NC(=O)CSc2cn(CC(=O)N3CCCC3)c3ccccc23)c1 | . | -13 | . | 16% | . | -1%
Cc1ccc(C)c(NC(=S)Nc2cccc3cnccc23)c1 | ? | -55* | ? | ? | -5 | 2%
Cc1cc(C(=O)Nc2ccc3c(c2)OCCO3)c(C)o1 | i | 3 | i | ? | -1 | 3%
O=C(CCCn1c(SCC(=O)NCC2CCCO2)nc2ccccc2c1=O)NCc1ccccc1 (stereo not drawn) | i | -2 | i | -12% | -11 | -3%
CCOc1cc2c(cc1O)C(=NOC)CC1C2CCC2(C)C(O)CCC12 (stereo not drawn) | 0.52µM* | 2 | 0.65µM* | 18% | -1 | -1%
Cc1ccccc1CSCCNC(=O)CN(c1ccccc1)S(=O)(=O)N(C)C | 16µM* | 6 | ? | -13% | . | 1%
CCCOc1ccc(N)cc1N | i | -58* | i | . | 14 | -20%
COc1ccc(/C=N/NC(=O)C2COc3ccccc3O2)cc1OC (stereo not drawn) | i | 0 | i | 24% | -9 | -10%
OCCCN1CCC2(CCC(c3ccccc3)CC2)C1 (stereo not drawn) | . | 2 | . | . | . | .
CC(Oc1cccc(Cl)c1)C(=O)Nc1ccc(S(=O)(=O)N(C)C2CCN(C)CC2)cc1 (stereo not drawn) | 23µM* | -3 | i | -5% | -4 | -8%
Cc1c(C#N)c(NC(=O)COC(=O)c2cc(Cl)c3c(c2)OCCCO3)n(Cc2ccco2)c1C | i | . | i | . | . | .
CC(C)(C)c1ccc2c(c1)OC(C(=O)N/N=C\c1ccc[nH]1)CO2 (stereo not drawn) | i | 2 | i | 5.8µM* | -12 | 8.2µM*
Cc1[nH]c2ccccc2c1C(=O)COC(=O)c1c(-c2c(F)cccc2Cl)noc1C | 16µM* | -1 | ? | ? | 11 | 0%
COc1ccc(CCNC(=O)c2ccc(CN3CCC(Cc4ccccc4)CC3)cc2)cc1OC | 3.7µM* | -2 | i | 10% | 29 | 2%
CC(C)c1ccc(S(=O)(=O)NCc2nc3cccnc3n2Cc2ccc(F)cc2)cc1 | . | 0 | . | . | . | -3%
CCN(CC)c1ccc(S(=O)(=O)N2CCOCC2)cc1NC(=O)CNCc1cccc(Cl)c1 | ? | 1 | ? | 26µM* | 22 | ?
Cc1ccc(-c2nnc(N3CCCCC3)c3ccccc23)cc1 | i | -1 | i | -12% | -3 | -3%
Cc1ccc(NS(=O)(=O)c2ccc(-c3cc(C)no3)cc2)c(C)c1 | . | -1 | . | ? | . | -13%
COc1ccc(N2CCN(CCCNC(=O)CCc3ccc(F)cc3)CC2)cc1 | . | 2 | . | . | . | .
